HT1080 IDH1KD tx = kills HT-1080 cells with IDH1 knockdown; HT-1080 IDH1 knockdown viability, ATP luminescence, 48 h; Potency, µM (highest dose often 46.1 µM), without a hit: top-dose activity, negative = toxicity, hits mostly cytotoxic; 360,000 compounds, 2% hits; AID 686971;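 note: 0% = DMSO wells and -100% = cell-free medium wells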
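Cytotoxicity counter-line: IDH1KD HT-1080, 48 h, CellTiter-Glo. Curves classed by r2, magnitude and activity.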
KB-3-1 cytotox = KB-3-1 parental cell cytotoxicity; 400,000 compounds, 1.4% hits; Potency, µM (top dose mostly 46.1 µM), usual class: cytotoxic; KB-3-1 viability, CellTiter-Glo ATP luminescence, 72 h; note: % is set by controls: 0 for no effect and ±100 for the full control effect; nearly all actives have a fitted effect of over 60% in size
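Screening of KB-3-1 cells (DMEM, 10% FBS, phenol-red free) ran from lowest to highest compound concentration; after 72 h at 37 °C viability was read luminescently and curves fitted.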
HT1080-NT tox = kills 2HG-producing HT-1080-NT fibrosarcoma cells; HT-1080-NT fibrosarcoma viability, CellTiter-Glo ATP luminescence, 48 h; Potency, µM (highest dose often 46.1 µM), without a hit: at the top dose activity, negative = less viability, hits mostly cytotoxic; 360,000 compounds, 1.6% hits; AID 686970;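 note: NT is the 2HG producing partner of a matched IDH1 knockdown line; 0% = DMSO-treated cells and -100% = media-only wells without cells; nearly all actives have a fitted effect of over 55% in size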
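Read-out is CellTiter-Glo luminescence after 10 minutes at room temperature, following 48 hours' compound treatment of HT-1080-NT cells (750 cells/well, RPMI, 5% FBS, 37 degrees C).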
KB-V1 cytotox = kills drug-selected multidrug resistant KB-V1 cells; KB-V1 MDR cells viability, CellTiter-Glo, 72 h; Potency, µM (titrated, usually from 46.1 µM), hits mostly cytotoxic; 400,000 compounds, 3.4% hits; note: % is set by controls: 0 for no effect and ±100 for the full control effect; nearly all actives have a fitted effect of over 60% in size
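Potencies derive from concentration-effect curves fitted to normalized luminescence (CellTiter-Glo) of KB-V1 cells treated for 72 h at 37 degrees C in phenol-red-free DMEM containing 10% FBS.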
SW480 rereplic = induces DNA re-replication in SW480 colon adenocarcinoma cells; Potency, µM (top dose mostly 46.1 µM), without a hit: at the top dose re-replication activation, actives largely listed as activators; SW480 DNA re-replication, Hoechst DNA content imaging, 48 h; AID 624297; 340,000 compounds, 1.8% hits; note: % of control where 0% means no effect; nearly all actives have a fitted effect of over 55% in size
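SW480 cells exposed to compounds for 48 hr at 37 C, 5% CO2, then Hoechst-stained 40 min. Nuclear DNA content imaged by fluorescence scanning (405 nm excitation, 500-530 nm emission); re-replication scored as increased high-intensity nuclei.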
MCF10A rereplic = inducers of DNA re-replication in MCF 10A breast cells | 350,000 compounds, 2.9% hits | Potency, µM (highest dose often 46.1 µM), for inactives: at the top dose activity, positive = re-replication, hits mostly activators | MCF 10A DNA re-replication, Hoechst nuclear intensity, 48 h; note: % of control where 0% means no effect; nearly all actives have a fitted effect of over 50% in size
* marks the source's active call; other numbers are inactive results; i = inactive; u = inconclusive; x = not tested or not shown; [ ] = dose if it differs, or a comment. An excerpt weighted towards active compounds, which were near 8% of everything screened. Calls come from the whole dose curve; as a rule, active = well fitted curve in the direction sought with a large enough effect; inconclusive = small, poorly fitted or top-dose-only effect, or another doubt; inactive = no such curve, though single readings can be large; an effect the other way counts as inactive or inconclusive. Potency is the fitted concentration of half-maximal effect.

SMILES | HT1080 IDH1KD tx | KB-3-1 cytotox | HT1080-NT tox | KB-V1 cytotox | SW480 rereplic | MCF10A rereplic
CCOc1ccc(OCCC(=O)NNC(=O)c2cc(C)oc2C)cc1 | -4.8% | i | -7.5% | i | -3.9% | 1.8%
COc1ccc2c(C)c(Cc3ccccc3)c(=O)oc2c1OC | 5.9% | i | 9.6% | u | -10.8% | -0.9%
c1ccc(CCCc2nc(-c3ccccn3)no2)cc1 | 5.6%[9.24 µM] | i | -18.4% | i | -3.0% | 4.5%
O=[N+]([O-])c1cc(/C=N/n2c(-c3ccncc3)n[nH]c2=S)ccc1Cl | -13.8% | i | -9.2% | i | u | u
CC(C)C(N)c1csc(NC(=O)Nc2cccc(Cl)c2)n1 (centres undefined) | u | i | 23.1µM* | i | x | x
Fc1cc(Cl)ccc1NC(=S)NCCN1CCOCC1 | 15.3% | i | 3.1% | u | -6.7% | 9.0%
CCSC1=N/C(=C\c2ccccc2)C(=O)N1c1ccc(OC)cc1 | 10.7% | i | 25.5% | i | 18.4µM* | 14.6µM*
CS(=O)(=O)c1ccc2nc(NC(=O)Nc3cccc(Cl)c3)sc2c1 | 11.2µM* | i | u | u | 27.3% | u
O=C(NC1CC1)c1cc(-c2ccc(Br)cc2)nc2ccccc12 | -0.2% | i | 6.5% | i | 1.5% | 24.8%
COCCNC(=O)CCc1c(C)nc2c(c(C)nn2-c2ccc(C)cc2)c1C | -6.2% | i | 2.9% | i | u | 4.5%
CCOC(=O)c1sc2nc(C3CC3)cc(-c3ccc(F)cc3)c2c1N | 7.8% | i | 15.4% | 14.6µM* | 18.4µM* | u
Cc1c(C(=O)NN)sc(-c2ccccc2)c1C#N | -25.8% | i | -28.3% | i | -74.2% | u
COCc1cc(=O)oc2cc(NC(=O)c3ccc(C(C)(C)C)cc3)ccc12 | 5.5% | i | 5.9% | i | u | u
Brc1ccc(C2Nc3cccc4cccc(c34)N2)o1 | -0.3%[9.24 µM] | i | u | i | 1.3% | 14.6µM*
COc1ccc(-c2nc(N)nc(C(F)(F)F)c2-c2cscn2)c(O)c1 | 2.8% | i | 11.6% | i | -13.0% | 8.7%
CCCCn1c(N)c(N(Cc2ccccc2OC)C(=O)C(C)Oc2ccc(Cl)cc2)c(=O)[nH]c1=O (centres undefined) | -2.9% | u | -3.8% | i | 20.6µM* | -17.5%
O=C(NC1=NCCS1)c1cc(-c2cccc(Br)c2)nc2ccccc12 | -17.6% | u | -1.2% | 14.6µM* | 19.0% | u
CCOC(=O)CSc1nc(-c2ccncc2)ccc1C#N | 5.6% | i | -1.9% | i | 3.8% | 11.6µM*
COc1ccc(C(=O)Nn2cnc3ccccc3c2=O)c(OC)c1 | 8.6% | i | 25.8% | i | -5.7% | -1.3%
Cc1c(C(=O)N/N=C/c2ccc(Cl)cc2)[nH]c2ccc(Cl)cc12 | 3.26µM* | 1.03µM* | 5.8µM* | u | 2.06µM* | u
COc1ccc(N2CCN(CC(=O)Nc3ccc(SC(F)F)cc3)CC2)cc1 | -3.0% | i | -0.9% | i | 6.5% | 14.6%
COc1cccc(CNCc2ccc(OC)c3ccccc23)c1OC | u | i | u | i | 13.2% | 1.1%
O=C(Nc1cccc(NC(=O)c2cc([N+](=O)[O-])ccc2Cl)n1)c1cc([N+](=O)[O-])ccc1Cl | 11.6µM* | 18.4µM* | u | 14.6µM* | u | 6.51µM*
Nc1nc(N2CCCCC2)c2ncn(C3OC(CO)C(O)C3O)c2n1 (centres undefined) | 17.4% | i | 8.1% | i | x | x
CCOC(=O)c1ccccc1Nc1cn(C(C)=O)c2ccccc12 | u | 5.8µM* | u | i | u | u
SMILES | HT1080 IDH1KD tx | KB-3-1 cytotox | HT1080-NT tox | KB-V1 cytotox | SW480 rereplic | MCF10A rereplic
COc1ccc(C(=O)Nc2nc3cc4c(cc3s2)OCCO4)c(OC)c1 | 0.6% | i | -4.4% | i | 15.8% | 4.11µM*
S=C(NCc1ccncc1)Nc1cccc(Cl)c1 | -2.0% | i | 0.6% | u | -4.7% | -0.8%
C[C@@H](C(=O)NCc1ccco1)N1C(=O)N2CCc3c([nH]c4ccccc34)[C@@]2(C)C1=O | -9.7% | i | -0.3% | i | 2.2% | u
COc1ccccc1NC(=S)N/N=C/c1cccc(C)c1 | 3.1% | 14.6µM* | 0.4% | u | u | u
Cc1ccc(CN(Cc2cc3cc4c(cc3[nH]c2=O)OCCO4)Cc2nnnn2Cc2ccco2)cc1 | u | i | -29.0% | 14.6µM* | u | u
O=C(c1ccco1)N1CCN(C(=O)c2cc3sccc3n2Cc2ccccc2)CC1 | u | u | -21.8% | 2.06µM* | -2.2% | -6.2%
O=C(Cn1ncc2c3ccccc3n(Cc3ccccc3)c2c1=O)N1CCN(c2ccccn2)CC1 | -5.2% | i | 1.7% | i | -3.0% | -11.3%
Cc1cccc(C)c1NC(=O)c1cc2sccc2n1Cc1ccc(F)cc1 | x | i | x | i | x | x
O=C1CCCc2cc3c(cc21)CCCC3 | 13.9% | i | 18.4% | i | -6.6% | -2.2%
CC(CCc1ccccc1)NC(=O)COC(=O)c1cc(NS(=O)(=O)c2ccc(Cl)c([N+](=O)[O-])c2)ccc1O (centres undefined) | u | i | u | u | 10.6% | 6.51µM*
O=c1c2c(nc3cc(-c4ccc(F)cc4)[nH]n13)CCC2 | 18.6% | i | 9.5% | u | -10.9% | -0.8%
Cc1cccc(N2CCN(S(=O)(=O)c3ccc(-c4ccc(=O)[nH]n4)o3)CC2)c1C | -25.8% | i | u | i | u | 20.6µM*
N/C(CSc1ncccc1C(F)(F)F)=N\O | 7.2% | i | 11.2% | i | u | 3.9%
Cc1ccc(-n2nnnc2Sc2ccc(S(=O)(=O)NCCN(C)C)cc2[N+](=O)[O-])cc1 | 23.1µM* | i | u | u | 8.2µM* | u
